Results from PubChem BioAssay.
Values joined by “and” are separate entries in the source; they are usually repeats but may differ in a detail not shown here. Identical values can stand only once.

Assays:
[1] = system: Human papillomavirus type 1a protein E7 (residues 44-93); assay: small molecules binding HPV E7 44-93 – biochemical, small-molecule microarray, residues 44-93, 635 nm fluorescence, primary screen (AID 1108); conditions: fluorescence 635 nm, higher = more signal;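 note: E7 fragment applied at 1 µg/mL in TBST for 1 h at 4 C; score combines spot fluorescence with its signal to noise ratio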
[2] = hepatitis C replication reporter changes, two-sided – Huh7 cells, luciferase reporter, HCV replication inhibitor project, primary screen (AID 1109); conditions: Huh7 HCV replicon luciferase reporter, 48 h; higher = more signal;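 note: huh7 hepatoma cells harbouring a luciferase neomycin HCV replicon reporter; luciferase luminescence as measure of HCV replicon replication; test concentration not given here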
[3] = target: Left-right determination factor 2 (Homo sapiens) (UniProt O00292); assay: small molecules binding LEFTY2 protein – biochemical, small-molecule microarray, 635 nm fluorescence scan, primary screen (AID 1110); conditions: higher = more signal
Chain of Left-right determination factor 2 (Homo sapiens) (O00292 whole entry, looked up): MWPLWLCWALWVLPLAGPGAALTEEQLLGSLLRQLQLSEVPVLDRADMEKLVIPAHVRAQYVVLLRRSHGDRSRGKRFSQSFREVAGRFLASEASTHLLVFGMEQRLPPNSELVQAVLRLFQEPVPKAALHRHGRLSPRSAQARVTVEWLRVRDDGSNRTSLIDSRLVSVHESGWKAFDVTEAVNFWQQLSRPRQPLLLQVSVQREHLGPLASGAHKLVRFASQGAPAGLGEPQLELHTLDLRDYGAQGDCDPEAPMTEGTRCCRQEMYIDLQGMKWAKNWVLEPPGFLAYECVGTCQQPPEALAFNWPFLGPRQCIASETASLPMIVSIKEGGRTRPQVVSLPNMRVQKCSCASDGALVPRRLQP

[4] = target: Calmodulin-1 (Homo sapiens) (UniProt P0DP23); assay: small molecules binding calmodulin-1 with EGTA – biochemical, small-molecule microarray, Cy5-labelled CALM1, profiling panel (AID 1111); conditions: Cy5-CALM1 binding fluorescence, higher = more signal;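 note: labelled calmodulin applied in Tris saline Tween buffer holding calcium plus EGTA and DTT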
[5] = target: Calmodulin-1 (Homo sapiens) (UniProt P0DP23); assay: small molecules binding Ca-loaded calmodulin-1 – biochemical, small-molecule microarray, Cy5-labelled CALM1, plus calcium, artefact control for SMM control-protein annotation, profiling panel (AID 1112); conditions: Cy5-CALM1 binding fluorescence, higher = more signal;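 note: score merges spot fluorescence with signal to noise from triplicate slides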
[6] = probe aWnt5a binding to arrayed compounds – biochemical, biotinylated probe, 635/667 nm fluorescence, primary screen (AID 1113); conditions: small-molecule microarray, higher = more signal;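 note: score merges 667 nm fluorescence intensity with signal-to-noise per printed feature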
[7] = probe aShh binding to arrayed compounds – biochemical, biotinylated probe, 635/667 nm fluorescence, primary screen (AID 1114); conditions: small-molecule microarray, higher = more signal;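 note: probe is biotin-labelled aShh protein from a stem cell growth factor screen; measures binding of labelled protein to compounds printed on the slide; score merges feature fluorescence at 667 nm with signal-to-noise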
[8] = probe aNog binding to arrayed compounds – biochemical, biotinylated probe, 635/667 nm fluorescence, primary screen (AID 1115); conditions: small-molecule microarray, higher = more signal;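 note: probe is biotinylated aNog protein used at 0.15 µg/mL for 1 h at 4 C; z-score combines 667 nm fluorescence of each spot with its signal to noise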
[9] = target: Torsin-1A-interacting protein 1 (Homo sapiens) (UniProt Q5JTV8); assay: compound microarray binding of lysate hLAP1 – cell lysate, small-molecule microarray, COS7 lysate, 635/667 nm fluorescence, primary screen (AID 1116); conditions: 635 nm fluorescence, higher = more signal
Chain of Torsin-1A-interacting protein 1 (Homo sapiens) (Q5JTV8 whole entry, looked up): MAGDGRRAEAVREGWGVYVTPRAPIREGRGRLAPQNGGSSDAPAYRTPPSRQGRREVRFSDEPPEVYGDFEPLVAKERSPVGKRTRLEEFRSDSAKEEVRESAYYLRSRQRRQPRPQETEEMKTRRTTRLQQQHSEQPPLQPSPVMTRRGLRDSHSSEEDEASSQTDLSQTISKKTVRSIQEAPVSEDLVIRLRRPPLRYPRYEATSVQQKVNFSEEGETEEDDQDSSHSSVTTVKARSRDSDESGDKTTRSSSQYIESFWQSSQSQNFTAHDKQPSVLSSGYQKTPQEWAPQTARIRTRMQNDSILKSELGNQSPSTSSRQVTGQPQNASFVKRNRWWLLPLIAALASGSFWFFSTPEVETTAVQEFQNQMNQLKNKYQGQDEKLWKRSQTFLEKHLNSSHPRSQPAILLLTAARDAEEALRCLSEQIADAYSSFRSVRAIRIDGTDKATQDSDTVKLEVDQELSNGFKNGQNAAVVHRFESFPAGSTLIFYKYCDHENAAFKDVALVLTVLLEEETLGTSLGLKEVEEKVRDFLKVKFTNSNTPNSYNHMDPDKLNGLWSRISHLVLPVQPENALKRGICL

[10] = target: Alpha-bungarotoxin (Bungarus multicinctus) (UniProt P60615); assay: compounds binding labelled alpha-BTX control protein – biochemical, small-molecule microarray, Alexa647 label, 635/667 nm fluorescence, artefact control for SMM control protein annotation, profiling panel (AID 1117); conditions: alpha-BTX-A647 binding fluorescence, higher = more signal
Chain of Alpha-bungarotoxin (Bungarus multicinctus) (P60615 whole entry, looked up): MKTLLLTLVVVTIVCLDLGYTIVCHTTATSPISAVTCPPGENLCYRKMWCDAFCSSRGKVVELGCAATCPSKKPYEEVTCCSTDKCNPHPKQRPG

Row | SMILES | composite z-score [1] | z-score [2] | composite z-score [3] | composite z-score [4] | composite z-score [5] | composite z-score [6] | composite z-score [7] | composite z-score [8] | composite z-score [9] | composite z-score [10]
1 | C=CCN(CCCCC)C(=O)C(c1cccs1)N(C(=O)/C=C\C(=O)O)c1ccc(CCO)cc1 (stereo not given) | 0.0979 and -0.457 | -0.779 and -0.741 | -3.06 and -2.73 | -0.783 and -0.531 | 0.0708 and 0.542 | -0.284 and -0.211 | 0.289 and -0.154 | -0.23 and -0.241 | -0.755 and -0.0484 | -0.89 and -0.874
2 | C=CC[C@@H](O)c1ccc(OCCO)cc1 | -1.68 and -0.85 | 1.71 and 1.54 | -0.301 and -1.81 | -1 and -1.27 | -0.166 and -0.74 | -0.184 and -0.247 | -0.138 and -0.0626 | -0.435 and -0.201 | 0.141 and -0.598 | -0.416 and 1.32
3 | CC(C)CON=C1C[C@@H](O)[C@@H](O)[C@@H]2[C@@H]3C(=O)N(c4cccc(Oc5ccccc5)c4)C(=O)[C@@H]3CC[C@H]12 | 0.529 | 0.802 | 0.432 | 0.401 | -0.201 | -0.0269 | -0.0553 | -0.5 | 0.357 | 0.162
4 | O=C1C[C@]2(c3ccc([N+](=O)[O-])cc3)C(=O)N(Cc3ccccc3)c3cc(CO)ccc3[C@H]2N1C1CCCCC1 | 0.986 and 0.622 | -0.107 and -2.97 | -1.1 and 0.586 | -0.135 and 1.19 | -0.195 and 0.163 | -0.0546 and -0.0556 | 0.0611 and 0.393 | -0.262 and 0.344 | 0.395 and -0.136 | 0.0277 and -0.0515
